Experimental findings from the OligoGym collection are described below.
Further: reference of the scale not given here.

The first experiment has as its target ASPRV1. Nature of the experiment: pooled miR-30 sensor sort-seq; sequence = guide strand. Particulars: shRNA.
The sequence TCTTTCAGGAACCTTAGCTTGG gave a sensor-assay potency score (higher = more potent) of -0.57.

Consider TCATTGATGACTTCAAAGCTGT, for which the sensor-assay potency score (higher = more potent) is -0.318.

On to TTTCAGGAACCTTAGCTTGGTG, for which the sensor-assay potency score (higher = more potent) was -0.909.

ATTGATGACTTCAAAGCTGTGC registered a sensor-assay potency score (higher = more potent) of 0.217.

Consider TGAGATAGTAGCCCTTACCCAT, for which the sensor-assay potency score (higher = more potent) was -0.959.

As for TTCAGCACCATTGGCCACCTTT, the sensor-assay potency score (higher = more potent) is -0.724.

For TAGCTTGGTGATATGGTCCCAA, the sensor-assay potency score (higher = more potent) was found to be 0.0777.

In turn, TTCAGGAACCTTAGCTTGGTGA came in with a sensor-assay potency score (higher = more potent) of -1.12.

In the case of TTGAGGTCATTGATGACTTCAA, the sensor-assay potency score (higher = more potent) is -0.277.

The sequence TTGCCTAGGGACACCGCTGTAT returned a sensor-assay potency score (higher = more potent) of -1.05.

The target in a further experiment is ASTE1. The description is as above. Particulars: shRNA.
Take TAGATATTCATAAAGTTGCTTA: the sensor-assay potency score (higher = more potent) was -0.483.

TTTTTGAATTTGATCTACCTTT registered a sensor-assay potency score (higher = more potent) of -0.342.

With TTATCTAGTGCTTCGGTAGGGT, the sensor-assay potency score (higher = more potent) turned out to be 0.589.

The sequence TTTTTTTTTGAATTTGATCTAC came in with a sensor-assay potency score (higher = more potent) of -0.318.

Turning to TTTTCAACCATTAACAACCCAA, the sensor-assay potency score (higher = more potent) was -0.22.

With TTGAACTGAAGCAAAGACGGTG, the sensor-assay potency score (higher = more potent) was 0.0207.

For TTCATTACTATGATCTTCCACA, the sensor-assay potency score (higher = more potent) is -0.12.

Regarding TTATCTGAAATGTCACATCCTC, the sensor-assay potency score (higher = more potent) stood at 0.002.

Sequence TAGAACAGCTGGTATTCTGTTT yielded a sensor-assay potency score (higher = more potent) of -0.362.

In the case of TTGAATTTGATCTACCTTTTGG, the sensor-assay potency score (higher = more potent) is -0.435.

In turn, TAGCTTTGCTTTGGTCTCGGTG returned a sensor-assay potency score (higher = more potent) of -0.912.

As to TATTCTTCCATGGAACAGCAGA, the sensor-assay potency score (higher = more potent) is -0.626.

For a further experiment, the target named is ATG13. Described as above. Particulars: shRNA.
TTGATTTCTTTATCACACTTTT: the sensor-assay potency score (higher = more potent) is -0.851.

With TTGAGAGTCTTCTACAGACGGG, the sensor-assay potency score (higher = more potent) is -0.452.

Turning to TTGGAGAAGATGATGAACGAGT, the sensor-assay potency score (higher = more potent) is 0.0356.

In turn, TTCAGTATCCTCACTACTGGAG displayed a sensor-assay potency score (higher = more potent) of -0.0842.

On to TATCATAACAAAGTCATCATGG, for which the sensor-assay potency score (higher = more potent) turned out to be 0.359.

Sequence TTCAGCAGCAATGACAGTCTGT returned a sensor-assay potency score (higher = more potent) of 0.524.

The sequence TTGCTAAGTTGAACCAATCTGA showed a sensor-assay potency score (higher = more potent) of 0.054.

The sequence AAATTTAATAAACTTGTCCAGG displayed a sensor-assay potency score (higher = more potent) of -1.15.

In turn, TTTATCACACTTTTCATTCATT yielded a sensor-assay potency score (higher = more potent) of -0.513.

In turn, TGACAGTCTGTTGTACACCGTG had a sensor-assay potency score (higher = more potent) of -0.356.

TTCAAGACACCATATTTCCAGC displayed a sensor-assay potency score (higher = more potent) of -0.751.

A further experiment addresses ATG16L1. Described as above. Particulars: shRNA.
TTTCTTGTAGCTGATTGTCATT: the sensor-assay potency score (higher = more potent) was -1.43.

Regarding TTTTGCTTCATTCATCTGCATC, the sensor-assay potency score (higher = more potent) was -1.44.

Sequence TTCCCTGTGAGCACACTCCAGA returned a sensor-assay potency score (higher = more potent) of -0.634.

For TTTATGCAGACTTTGCTGCGTA, the sensor-assay potency score (higher = more potent) was -0.62.

For the sequence TTTCTTGTGTAATTCAGTCAGT, the sensor-assay potency score (higher = more potent) is -0.093.

Consider TTGTAGCTGATTGTCATTCCAT, for which the sensor-assay potency score (higher = more potent) is -0.0295.

On to ATGAGTATCCACATTGTCCTGG, for which the sensor-assay potency score (higher = more potent) is -0.348.
